In PubChem BioAssay (Tox21) one finds Potency and outcome data, which are given here for 22 molecules.

Assay [1] addresses Thyrotropin receptor (Homo sapiens) (UniProt P16473). Put plainly: qHTS assay to identify small molecule antagonists of the thyroid stimulating hormone receptor (TSHR) signaling pathway (AID 1259385; calls by dose curve; also: nearly all actives have a fitted effect of over 20% in size). The following applies: TSHR-HEK293 cAMP HTRF, TSH-stimulated antagonist mode; series mostly up to 92.4 µM. In outline:
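TSHR-HEK293 cells (800/well) plated 18 h, then compounds with Ro20-1724 and TSH at 1.5 ng/mL final, 30 min at room temperature. cAMP quantified by HTRF (cAMP-d2/anti-cAMP-cryptate, 1 h); 15 concentrations in triplicate.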

Assay [2] can be described thus: qHTS assay to identify small molecule agonists of the estrogen receptor alpha (ER-alpha) signaling pathway in the presence of an antagonist - cell viability counter screen (AID 1259386).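 Also: cells exposed to compounds for 22 h at 37 °C before the viability read; nearly all actives have a fitted effect of over 30% in size.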 The following applies: VM7Luc4E2 viability, CellTiter-Fluor fluorescence, 22 h; series mostly up to 92.4 µM. Put shortly:
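ICI-182,780 at 10.0nM final accompanies the compound titration (15 concentrations, 22hr, 37C) on VM7Luc4E2 cells. The CellTiter-Fluor fluorescence readout runs in the same wells as the luciferase assay.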

The target in assay [3] is Progesterone receptor (Homo sapiens) (UniProt P06401). Nature of the assay: qHTS assay to identify small molecule agonists of the progesterone receptor (PR) signaling pathway (AID 1346784; calls by dose curve; also: nearly all actives have a fitted effect of over 30% in size). As to conditions: PR-UAS-bla HEK293T, beta-lactamase FRET ratio, 16 h; series mostly up to 92.4 µM. Put shortly:
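PR-UAS-bla HEK 293T cells carrying a UAS-driven beta-lactamase reporter were seeded in medium with 2% charcoal-stripped FBS, preincubated 6 hr at 37C, then exposed to compounds in DMSO for 16 hr; agonism was read by LiveBLAzer B/G FRET fluorescence.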

For assay [4] the target is unchanged. Put plainly: qHTS assay to identify small molecule antagonists of the progesterone receptor (PR) signaling pathway (AID 1346795; active = well fitted inhibition curve with a large enough effect in the signal ratio in the repeat runs, not every such curve was filed as active; the % refers to the signal ratio; also: potency is read from the fitted curve at half-maximal effect). The following applies: PR-UAS-bla HEK293T, beta-lactamase FRET ratio, 16 h; series mostly up to 92.4 µM. In outline:
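PR-UAS-bla HEK293T cells carrying a UAS-driven beta-lactamase reporter were plated in medium with 2% charcoal-stripped FBS and rested 6 hr at 37C. Compounds were added with 1 nM R5020 (final) for 16 hr, then FRET substrate loaded 2 hr at room temperature.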

The nature of assay [5]: qHTS assay to identify small molecule antagonists of the TGF-beta/Smad signaling pathway - cell viability counter screen (AID 1346824). Also: nearly all actives have a fitted effect of over 50% in size. As to conditions: SBE-bla HEK293T viability, CellTiter-Glo luminescence; series mostly up to 76.8 µM. In outline: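 SBE-bla HEK 293T cells, incubated overnight, then compound plus 0.25 ng/mL TGF-beta1 (stock added) for 5 hr at 37 C. Viability was read in the same wells by CellTiter-Glo luminescence after 30 min at room temperature.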

Assay [6] is described as follows: qHTS assay to identify small molecule agonists of the TGF-beta/Smad signaling pathway - cell viability counter screen (AID 1346829). Also: top concentration of the series differs between compounds; nearly all actives have a fitted effect of over 45% in size. The following applies: SBE-bla HEK293T viability, CellTiter-Glo luminescence, 5 h; series mostly up to 76.8 µM. Put shortly: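 After overnight seating at 37 C and 5% CO2, reporter cells got compounds for 5 hr and FRET substrate for 2 hr; cell viability then came from CellTiter-Glo luminescence.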

Assay [7] can be described thus: qHTS assay to identify small molecule agonists of the TGF-beta/Smad signaling pathway (AID 1346859; active = well fitted activation curve with a large enough effect in the signal ratio in the repeat runs, not every such curve was filed as active; the % refers to the signal ratio). As to conditions: SBE-bla HEK293T, TGF-beta/Smad beta-lactamase reporter, 5 h; series mostly up to 76.8 µM. In outline: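 HEK 293T cells stably carrying a beta-lactamase reporter driven by the Smad binding element were seeded overnight, exposed to DMSO-dissolved compounds for 5 hr at 37 C, 5% CO2, then loaded with FRET substrate for 2 hr at room temperature.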

A short description of assay [8]: qHTS assay to identify small molecule agonists of the progesterone receptor (PR) signaling pathway - cell viability counter screen (AID 1346799; calls by dose curve; also: nearly all actives have a fitted effect of over 45% in size). As to conditions: PR-UAS-bla HEK293T viability, CellTiter-Glo luminescence, 16 h; series mostly up to 92.4 µM. In outline: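 PR-UAS-bla HEK293T cells, 3,000 per well in medium with 2% charcoal-stripped FBS, were preincubated 6 hr at 37C, then exposed to compounds for 16 hr; viability was read as CellTiter-Glo luminescence after 30 min at room temperature.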

Assay [9] has as its target Thyrotropin-releasing hormone receptor (Homo sapiens) (UniProt P34981). Nature of the assay: qHTS assay to identify small molecule antagonists of the thyrotropin-releasing hormone receptor (TRHR) signaling pathway (AID 1346877; active = well fitted inhibition curve with a large enough effect in the repeat runs, not every such curve was filed as active). As to conditions: TRHR-HEK293, TRH-induced calcium fluorescence, antagonist mode; series mostly up to 51.3 µM. Put shortly: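 Screening used HEK293 cells engineered with TRHR, with a brief 5 min room-temperature compound exposure preceding addition of TRH to 1 nM. The read-out was kinetic calcium-dye fluorescence, concentration-response from 15 doses in triplicate.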

The nature of assay [10]: qHTS assay to identify small molecule antagonists of the progesterone receptor (PR) signaling pathway - cell viability counter screen (AID 1346798). Also: nearly all actives have a fitted effect of over 50% in size. As to conditions: PR-UAS-bla HEK293T viability, CellTiter-Glo luminescence, 16 h; series mostly up to 92.4 µM. In outline:
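PR-UAS-bla HEK293T cells in medium with 2% charcoal-stripped FBS were treated with compounds plus R5020 for 16 hr at 37C. Cell viability was then read by CellTiter-Glo luminescence after 30 min at room temperature in the same wells.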

Results filed as inconclusive are left out. Active and inactive are the calls of the source. Unless noted, calls follow the shape of the dose curve; as a rule, active = well fitted curve in the direction sought with a large enough effect in the repeat runs; inconclusive = weak or mixed curves; inactive = no such curve, though single readings can be large; an effect the other way counts as inactive or inconclusive.

Sequence of Thyrotropin-releasing hormone receptor (Homo sapiens) (P34981 whole entry, looked up): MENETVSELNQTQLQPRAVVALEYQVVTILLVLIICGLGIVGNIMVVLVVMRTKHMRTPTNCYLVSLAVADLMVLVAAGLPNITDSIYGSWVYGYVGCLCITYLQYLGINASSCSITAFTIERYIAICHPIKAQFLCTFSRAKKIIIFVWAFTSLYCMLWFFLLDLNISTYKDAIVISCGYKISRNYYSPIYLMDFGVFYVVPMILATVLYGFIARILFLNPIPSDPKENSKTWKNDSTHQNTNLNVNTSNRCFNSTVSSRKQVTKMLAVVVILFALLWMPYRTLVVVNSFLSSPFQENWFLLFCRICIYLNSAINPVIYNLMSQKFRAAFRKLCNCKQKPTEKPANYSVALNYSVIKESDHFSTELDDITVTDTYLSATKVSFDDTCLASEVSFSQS
Sequence of Thyrotropin receptor (Homo sapiens) (P16473 whole entry, looked up): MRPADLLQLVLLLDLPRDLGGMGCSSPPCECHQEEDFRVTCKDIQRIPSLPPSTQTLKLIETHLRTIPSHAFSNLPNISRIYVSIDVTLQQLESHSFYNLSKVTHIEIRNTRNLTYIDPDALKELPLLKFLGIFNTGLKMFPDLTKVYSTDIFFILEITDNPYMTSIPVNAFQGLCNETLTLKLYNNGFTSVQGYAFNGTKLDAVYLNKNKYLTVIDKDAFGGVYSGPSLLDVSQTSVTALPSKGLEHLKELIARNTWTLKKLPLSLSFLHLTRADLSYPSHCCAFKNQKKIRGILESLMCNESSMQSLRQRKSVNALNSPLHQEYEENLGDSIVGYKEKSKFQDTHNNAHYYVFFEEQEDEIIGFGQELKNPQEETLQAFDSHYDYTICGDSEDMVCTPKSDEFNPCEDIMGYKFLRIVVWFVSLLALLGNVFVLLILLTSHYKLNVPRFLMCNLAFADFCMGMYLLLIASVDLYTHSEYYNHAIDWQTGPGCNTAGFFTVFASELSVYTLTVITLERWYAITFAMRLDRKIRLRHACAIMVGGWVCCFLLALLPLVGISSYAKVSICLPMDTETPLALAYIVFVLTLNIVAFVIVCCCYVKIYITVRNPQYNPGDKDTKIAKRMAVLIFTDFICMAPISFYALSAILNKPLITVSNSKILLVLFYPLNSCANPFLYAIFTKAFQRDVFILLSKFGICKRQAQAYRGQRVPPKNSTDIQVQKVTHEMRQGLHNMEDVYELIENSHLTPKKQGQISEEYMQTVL
Sequence of Progesterone receptor (Homo sapiens) (P06401 whole entry, looked up): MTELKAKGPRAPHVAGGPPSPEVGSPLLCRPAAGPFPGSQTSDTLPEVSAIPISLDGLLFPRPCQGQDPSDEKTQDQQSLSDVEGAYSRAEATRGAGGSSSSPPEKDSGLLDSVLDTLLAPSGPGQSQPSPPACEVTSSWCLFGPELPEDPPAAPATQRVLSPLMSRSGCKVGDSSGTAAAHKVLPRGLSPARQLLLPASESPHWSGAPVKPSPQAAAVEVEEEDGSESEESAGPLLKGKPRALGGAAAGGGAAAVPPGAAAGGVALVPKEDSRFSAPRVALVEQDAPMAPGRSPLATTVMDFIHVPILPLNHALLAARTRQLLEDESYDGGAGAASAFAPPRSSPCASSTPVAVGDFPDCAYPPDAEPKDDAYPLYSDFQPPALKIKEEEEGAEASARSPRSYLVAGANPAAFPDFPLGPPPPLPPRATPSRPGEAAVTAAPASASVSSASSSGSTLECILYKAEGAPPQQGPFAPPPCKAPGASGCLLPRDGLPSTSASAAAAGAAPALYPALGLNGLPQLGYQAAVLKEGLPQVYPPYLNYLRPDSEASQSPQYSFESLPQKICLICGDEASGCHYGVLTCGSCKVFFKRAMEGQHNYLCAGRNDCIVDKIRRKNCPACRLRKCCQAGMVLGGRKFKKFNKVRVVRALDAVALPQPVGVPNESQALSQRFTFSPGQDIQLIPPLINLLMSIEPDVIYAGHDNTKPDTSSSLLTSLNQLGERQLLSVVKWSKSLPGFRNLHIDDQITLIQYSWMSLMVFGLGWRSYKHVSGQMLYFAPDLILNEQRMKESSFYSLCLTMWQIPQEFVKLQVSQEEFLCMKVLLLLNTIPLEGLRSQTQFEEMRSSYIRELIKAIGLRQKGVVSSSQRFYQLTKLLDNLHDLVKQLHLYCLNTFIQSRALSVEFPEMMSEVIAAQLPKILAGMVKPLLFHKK

For `CCCN(C1CCN(C(=O)C2CCNCC2)CC1)[C@@H]1CCc2ccc(OC)cc2C1`, the Potency entry in assay [1], in assay [2], in assay [3] and in assay [4] was “inactive” each time. The outcome in [5], in assay [6] and in assay [7] was inactive.

As for `C=CC(O)CCCCC` (stereo unspecified), the Potency result in [1], in assay [2], in assay [3], in assay [4] and in assay [8] was “inactive” each time. Further, the outcome in assay [5], in assay [6] and in assay [7] was inactive.

Take `O=C(O)CNc1ccccc1`: the Potency result in assay [1], in [2], in assay [3], in assay [4] and in assay [8] was “inactive” in each case. In addition, the outcome in [5], in [6], in assay [7] and in assay [9] was inactive.

For the molecule `CCC(C)CCCC(C)(C)O` (stereo unspecified), the Potency result in assay [1], in [2], in assay [3], in assay [4] and in [8] was “inactive” in each case. Further, the call in [6], in [7] and in assay [9] was inactive.

On to `CC(C)(Cc1c[nH]c2ccccc12)NCC(O)COc1ccccc1C#N` (stereo unspecified), for which the Potency entry in [1], in assay [2], in [3] and in [4] was “inactive” each time. In addition, the call in [5], in assay [6], in [7] and in assay [9] was inactive.

For `C/C(=C(\CCO)SS/C(CCO)=C(\C)N(C=O)Cc1cnc(C)nc1N)N(C=O)Cc1cnc(C)nc1N`, the Potency entry in assay [1], in assay [2], in assay [3] and in assay [4] was “inactive” in each case. In addition, the call in assay [5], in assay [6], in assay [7] and in assay [9] was inactive.

Turning to `Cc1ccc2ccccc2c1[N+](=O)[O-]`, the Potency result in [1], in [2], in assay [3], in [4] and in assay [8] was “inactive” throughout. Besides, the outcome in [6] and in assay [7] was inactive.

Consider `CCCCCCC/C=C/C=O`, for which the Potency result in assay [1], in [2], in assay [3], in assay [4] and in [10] was “inactive” in each case. Moreover, the call in [6], in assay [7] and in assay [9] was inactive.

On to `CC(=O)S[C@H](C(=O)N[C@H]1Cc2ccccc2[C@H]2CCC[C@@H](C(=O)O)N2C1=O)C(C)C`, for which the Potency result in [1], in assay [2], in assay [3], in [10] and in assay [8] was “inactive” in each case. The result in assay [6], in assay [7] and in assay [9] was inactive.

Take `COc1cc(CNC(=O)CCCC/C=C/C(C)C)ccc1O`: the Potency result in [1], in assay [2] and in assay [3] was “inactive” throughout. Moreover, the Potency in [4] was 53 µM (active). For the same molecule, the molecule was called inactive in assay [6], in assay [7] and in assay [9].

`CCCCCCCCC(=O)OCC(C)OC(=O)CCCCCCCC` (stereo unspecified): the Potency entry in assay [1], in [2], in assay [3], in assay [4] and in assay [8] was “inactive” in each case. For the same molecule, the outcome in assay [5], in assay [6], in assay [7] and in assay [9] was inactive.

For `O=c1c2ccccc2oc2ccccc12`, the Potency entry in [1], in assay [2], in [3], in [4] and in assay [8] was “inactive” each time. Moreover, the call in assay [5], in assay [6], in assay [7] and in [9] was inactive.

In the case of `CCOC(=O)CC(O)(CC(=O)OCC)C(=O)OCC`, the Potency result in assay [1], in assay [2], in assay [3], in assay [10] and in [8] was “inactive” in each case. Further, the molecule was classed as inactive in assay [5], in [6] and in [7].

Take `CC(CN=Cc1ccccc1O)N=Cc1ccccc1O` (stereo unspecified): the Potency result in assay [1], in assay [2], in assay [3], in assay [4] and in assay [8] was “inactive” each time. The molecule was classed as inactive in assay [5], in [6], in assay [7] and in [9].

With `CCC(C)C1N=C(C)C(C)S1` (stereo unspecified), the Potency entry in [1], in assay [2], in assay [3], in assay [10] and in [8] was “inactive” each time. Also, the outcome in assay [5], in assay [6], in assay [7] and in [9] was inactive.

On to `O=Cc1ccc([N+](=O)[O-])cc1`, for which the Potency entry in assay [1], in assay [2], in assay [3] and in assay [4] was “inactive” each time. Moreover, the molecule was called inactive in assay [6] and in assay [7].

`COc1cccc([C@H](O)C2CCN(CCc3ccc(F)cc3)CC2)c1OC`: the Potency entry in assay [1], in assay [2], in assay [3], in [4] and in [10] was “inactive” throughout. In addition, the call in [6], in assay [7] and in assay [9] was inactive.

`Cc1cc(C)c(C)c(O)c1`: the Potency result in assay [1], in assay [2], in [3], in [10] and in assay [8] was “inactive” each time. The molecule was called inactive in assay [5], in [6], in assay [7] and in assay [9].

For `COC(=O)/C=C/C(C)=C\C=C\C(C)=C\C=C\C=C(C)\C=C\C=C(C)\C=C\C(=O)O`, the Potency result in [1], in assay [2], in assay [3] and in assay [4] was “inactive” each time. Further, the outcome in assay [5], in assay [6] and in [7] was inactive.

As for `O=C(O)c1ccc(O)c(O)c1`, the Potency entry in assay [1], in assay [2] and in assay [4] was “inactive” in each case. Further, the call in assay [6], in assay [7] and in [9] was inactive.

Turning to `O=C1c2ccccc2C(=O)C1c1ccc2ccccc2n1`, the Potency entry in assay [1], in [3], in [4], in [10] and in assay [8] was “inactive” in each case. Further, the molecule was classed as inactive in assay [5], in assay [6], in [7] and in assay [9].

For `CC(C)Cc1nccs1`, the Potency result in assay [1], in [3], in [4], in assay [10] and in assay [8] was “inactive” each time. Also, the molecule was called inactive in [5], in [6], in [7] and in assay [9].
